The campaign covered roughly 5,500 compounds. About 2,000 (36%) were called active. Inconclusive results (about 18%) are left out. Rule as the data show it: active = normalized growth mostly below about 0.91 (no sharp cut-off); inconclusive = no clear call, values can overlap the other calls; inactive = mostly above about 0.92. The list shows a part of the results.
Test: chemical genetic growth profiling, strain panel (AID 1159580);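 also: tested at 20 µM; growth read once vehicle control cultures reached saturation at 30 °C; 1 = growth at the plate median or of vehicle wells; lower values mean less growth of the strain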
Conditions: S. cerevisiae deletion strains, growth OD
[1] = locus YHR030C, strain SLT2, hits give low values
[2] = locus YJL187C, strain SWE1, hits give low values
[3] = locus YNL153C, strain GIM3, hits give low values
[4] = locus YNL322C, strain KRE1, hits give low values
[5] = locus YPL241C, strain CIN2, hits give low values

Measured: normalized growth

Cc1ncc(CO)c(CO)c1O
inactive: locus YAL021C, strain ccr4, hits give low values 1.02 | locus YAL026C, strain drs2, hits give low values 1.02 | locus YAL030W, strain snc1, hits give low values 1.03 | locus YBL061C, strain skt5, hits give low values 1.02 | locus YBR009C, strain hhf1, hits give low values 1.01 | locus YBR023C, strain chs3, hits give low values 1.03 | locus YBR171W, strain sec66, hits give low values 1.04 | locus YBR231C, strain swc5, hits give low values 1.02 | locus YBR279W, strain paf1, hits give low values 1.01 | locus YCL011C, strain gbp2, hits give low values 1.02 | locus YCL016C, strain dcc1, hits give low values 1.01 | locus YCL069W, strain vba3, hits give low values 1.04 | locus YCR088W, strain abp1, hits give low values 1.01 | locus YDL005C, strain med2, hits give low values 1.03 | locus YDL040C, strain nat1, hits give low values 1.02 | locus YDR001C, strain nth1, hits give low values 1.03 | locus YDR069C, strain doa4, hits give low values 1.03 | locus YDR137W, strain rgp1, hits give low values 1.03 | locus YDR159W, strain sac3, hits give low values 1 | locus YDR195W, strain ref2 1.03 | locus YDR297W, strain sur2, hits give low values 1.03 | locus YDR334W, strain swr1, hits give low values 1.03 | locus YDR335W, strain msn5, hits give low values 1.02 | locus YDR392W, strain spt3, hits give low values 1.01 | locus YEL003W, strain gim4, hits give low values 1.02 | locus YEL037C, strain rad23, hits give low values 1.02 | locus YEL061C, strain CIN8 (second series), hits give low values 1.02 | locus YER015W, strain faa2, hits give low values 1.03 | locus YER016W, strain bim1, hits give low values 1 | locus YER111C, strain swi4, hits give low values 1.02 | locus YER155C, strain BEM2 (second series), hits give low values 1.07 | locus YFR010W, strain ubp6, hits give low values 1.02 | locus YGL167C, strain pmr1, hits give low values 1.03 | locus YGL173C, strain kem1, hits give low values 1.04 | locus YGL227W, strain vid30, hits give low values 1.02 | locus YGL240W, strain doc1, hits give low values 1.01 | locus YGL253W, strain hxk2, hits give low values 1.03 | locus YHR013C, strain ard1, hits give low values 1.03 | locus YHR027C, strain rpn1, hits give low values 1.02 | [1] 0.956 | locus YHR079C, strain IRE1, hits give low values 0.98 | locus YHR142W, strain chs7, hits give low values 1.02 | locus YJL092W, strain hpr5, hits give low values 1.01 | locus YJL095W, strain BCK1 (second series), hits give low values 1.02 | locus YJL095W, strain BCK1, hits give low values 0.973 | locus YJL115W, strain asf1, hits give low values 1.03 | locus YJL129C, strain trk1, hits give low values 1.04 | locus YJL154C, strain vps35, hits give low values 1.03 | locus YJL164C, strain tpk1, hits give low values 1.01 | locus YJL166W, strain qcr8, hits give low values 1.02 | [2] 1.03 | locus YJR066W, strain TOR1, hits give low values 0.911 | locus YKL160W, strain elf1, hits give low values 1.01 | locus YKR026C, strain gcn3, hits give low values 1.02 | locus YKR091W, strain srl3, hits give low values 1.02 | locus YLL001W, strain dnm1, hits give low values 0.999 | locus YLL026W, hits give low values 1.02 | locus YLL041C, strain sdh2, hits give low values 1.02 | locus YLR027C, strain aat2, hits give low values 1.01 | locus YLR113W, strain HOG1, hits give low values 0.962 | locus YLR221C, strain rsa3, hits give low values 1 | locus YLR258W, strain gsy2, hits give low values 1.02 | locus YLR262C, strain YPT6 (second series), hits give low values 1.04 | locus YLR320W, strain mms22, hits give low values 1.04 | locus YLR342W, strain FKS1, hits give low values 1.02 | locus YLR357W, strain rsc2, hits give low values 1 | locus YLR370C, strain arc18, hits give low values 1.03 | locus YLR384C, strain iki3, hits give low values 1.02 | locus YML120C, strain ndi1, hits give low values 1.02 | locus YMR058W, strain fet3, hits give low values 1.02 | locus YMR125W, strain sto1, hits give low values 1.01 | locus YMR129W, hits give low values 1.02 | locus YMR205C, strain PFK2, hits give low values 1.05 | locus YMR231W, strain pep5, hits give low values 1.03 | locus YNL071W, strain lat1, hits give low values 1.02 | locus YNL183C, strain NPR1, hits give low values 0.927 | locus YNL209W, strain ssb2, hits give low values 1.03 | locus YNL248C, strain rpa49, hits give low values 1.03 | locus YNL322C, strain KRE1 (second series), hits give low values 1.04 | locus YNR049C, strain mso1, hits give low values 1.03 | locus YOR001W, strain rrp6, hits give low values 1.03 | locus YOR070C, strain gyp1, hits give low values 1.03 | locus YOR080W, strain dia2, hits give low values 1.04 | locus YOR083W, strain WHI5, hits give low values 0.975 | locus YOR106W, strain vam3, hits give low values 1.03 | locus YOR231W, strain MKK1, hits give low values 0.957 | locus YOR265W, strain rbl2, hits give low values 1.03 | locus YOR270C, strain vph1, hits give low values 1.08 | locus YOR290C, strain snf2, hits give low values 1.02 | locus YPL051W, strain arl3, hits give low values 1.02 | locus YPL078C, strain atp4, hits give low values 1.02 | locus YPL106C, strain sse1, hits give low values 1.04 | locus YPL240C, strain hsp82, hits give low values 1.04 | locus YPL256C, strain CLN2, hits give low values 0.975

CC(=O)C1=C(C)Nc2ccccc2S1
inactive: locus YAL013W, strain DEP1, hits give low values 0.959 | locus YBR229C, strain ROT2, hits give low values 0.949 | locus YDL101C, strain DUN1, hits give low values 0.938 | locus YDR150W, strain NUM1, hits give low values 0.911 | locus YEL061C, strain CIN8, hits give low values 0.943 | locus YGR078C, strain PAC10, hits give low values 0.982 | locus YGR229C, strain SMI1, hits give low values 1.02 | [1] 0.922 | locus YHR087W, strain rtc3, hits give low values 1.01 | [2] 0.954 | locus YJR075W, strain HOC1, hits give low values 0.974 | locus YLR039C, strain RIC1, hits give low values 0.978 | locus YLR058C, strain SHM2 (second series), hits give low values 0.987 | locus YLR262C, strain YPT6, hits give low values 1.03 | locus YML094W, strain GIM5, hits give low values 0.888 | locus YMR219W, strain ESC1, hits give low values 0.971 | [3] 0.963 | locus YNL298W, strain CLA4 (second series), hits give low values 0.857 | [4] 1.02 | locus YPL055C, strain LGE1, hits give low values 0.795
active: locus YLR085C, strain ARP6, hits give low values 0.622 | locus YMR263W, strain SAP30, hits give low values 0.852 | locus YNR030W, strain Alg12, hits give low values 0.804 | [5] 0.849 | locus YPR135W, strain CTF4, hits give low values 0.623

CCCN(CCC)C(=O)Cc1c(-c2ccc(Cl)cc2)nc2c(Cl)cc(Cl)cn12
inactive: locus YAL040C, strain CLN3, hits give low values 1 | locus YDR363W, strain ESC2, hits give low values 1.01 | locus YER002W, strain NOP16, hits give low values 1.05 | locus YMR307W, strain GAS1, hits give low values 1 | locus YNL128W, strain TEP1, hits give low values 1.01 | [3] 1.02 | locus YNL175C, strain NOP13, hits give low values 1.03 | locus YNL197C, strain WHI3, hits give low values 1.03 | locus YNL224C, strain SQS1, hits give low values 1.01 | [4] 0.985 | locus YOR083W, strain WHI5 (second series), hits give low values 1.08 | [5] 0.992
